Laboratory results from PubChem BioAssay (NCATS).
Inconclusive results are not listed. A call without a number means that no potency is given here. A number with no mark means an inactive call. Activity calls are given as the source filed them. Calls follow the shape of the dose curve; as a rule, active = well fitted activation curve with a large enough effect; inconclusive = small, poorly fitted or top-dose-only effect; inactive = flat fitted curve, though single readings scatter. Where a SMILES comes first, the peptide text is derived from it.

test: Primary redox qHTS assay for identification of artifact compounds. (AID 1845223); conditions: Amplex Red/HRP redox cycling with DTT, fluorescence; series mostly up to 53.8 µM
Method in brief: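 Redox-cycling detection via DTT (250 uM final) oxidation coupled to Amplex Red (25 uM)/HRP (250 mU/mL) in HBSS. 15 min preincubation plus 30 min after DTT, room temperature. Ex/Em 525/598 nm; 4-parameter Hill fit against DMSO and 10 uM DA3003.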

Q: With `COc1ccc(C)c2sc(NC(=O)c3ccncc3)nc12` as the molecule, how does the Potency read?
A: inactive

Q: Which Potency does the source give for `C=C1CC2C3(C)C(OC(C)=O)CC(=O)OC(C)(C)C3C(O)C(OC(C)=O)C2(C)C2C(=O)OC(C)C(=O)C12C` (configuration not stated) here?
A: inactive

Q: Which Potency does the source give for `CO[C@@H]1COCC[C@@H]1N[C@@H]1CC[C@@](C(=O)N2CCc3ncc(C(F)(F)F)cc3C2)(C(C)C)C1` here?
A: inactive

Q: Which Potency does the source give for `C[C@@H]1C[C@H]2[C@@H]3CCC4=CC(=O)C=C[C@]4(C)[C@@]3(F)[C@@H](O)C[C@]2(C)[C@@]1(O)C(=O)COP(=O)(O)O` here?
A: inactive

Q: For `C=C(C)C(=O)O[C@H]1C[C@@](C)(OC(C)=O)[C@@]2(O)CC[C@@](C)(O)[C@H](OC(C)=O)[C@@]23OC(=O)C(COC)=C13`, which Potency is on record?
A: inactive

Q: With `CC[C@H](/C=C/[C@@H](C)[C@H]1CC[C@H]2[C@@H]3CC=C4C[C@@H](O)CC[C@]4(C)[C@H]3CC[C@]12C)C(C)C` as the molecule, how does the redox activity (% of DA3003) read?
A: -0.124% [at 6.41 µM]

Q: With `Cc1cc(N2CCCCC2)nc2ccccc12` as the molecule, how does the Potency read?
A: inactive

Q: Which Potency does the source give for `CC(C)Nc1cc(-c2c[nH]c(C(=O)N[C@H](CO)c3cccc(Cl)c3)c2)c(Cl)cn1` here?
A: inactive

Q: For `O=C(/C=C/c1ccc(O)cc1)OCC1=CC2OC(=O)C3=CO[C@@H](O[C@@H]4O[C@H](CO)[C@@H](O)[C@H](O)[C@H]4O)[C@H]1[C@@H]32` (some centres not stated), which Potency is on record?
A: inactive

Q: For `COc1ccccc1CC(C(=O)O)N(C)C(=O)c1ccccc1` (configuration not stated), which Potency is on record?
A: inactive

Q: For `Cc1coc2c1CC1OC1(C)CCC1OC1(C)C2` (configuration not stated), which Potency is on record?
A: inactive

Q: For `CC1NC(=O)CNC(=O)C(C(C)C)NC(=O)C2CCCN2C(=O)C(C(C)C)NC(=O)C(Cc2c[nH]c3ccccc23)NC1=O` (configuration not stated) (cyclo(GAWVPV); configuration not given here), which Potency is on record?
A: inactive
